Consider 20 compounds from PubChem BioAssay (NCI).

Some test systems named below: HCT-15 colon; HT29 colon; SNB-75 CNS; SNB-19 CNS; U251 CNS; PC-3 prostate; SK-MEL-5 melanoma; LOX IMVI melanoma; SK-MEL-28 melanoma.
Holding throughout (assay): NCI-60 one-dose screen, 48 h (100 = growth as untreated, 0 = no growth, -100 = all killed)
What all share (settings): 10 µM unless noted

The panel holds about 83,000 compounds, 20% with a hit somewhere; the sample as a whole holds those more often.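 Compound tested at a single concentration for 48 hours in 96-well plates; a percent growth value below 10 was scored as active.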 Unmarked numbers belong to inactive results. Calls of active or inactive are those of the source.

On to `COc1cccc(-c2nn(-c3ccccc3)cc2-c2ccnc(NCCCO)c2)c1`, for which the growth in the test on HCT-15 colon is 26.3%; in the test on HT29 colon, 7.65% (active); in the test with SNB-75 CNS, 23.4%; in the test with SNB-19 CNS it was 36.3%; in the test with U251 CNS it was 21%; with PC-3 prostate, 46.4%. The figures for the growth with SK-MEL-5 melanoma and with LOX IMVI melanoma were 29.8% and 33.6%, respectively.

Regarding `CCN(CC)C(=O)CCCCCn1c2ccccc2c2c3c(c4c5ccccc5[nH]c4c21)C(=O)N(O)C3=O`, the growth was 45.9% in the test on HCT-15 colon; -43.7% (active) with HT29 colon; 74.4% in the test on SNB-75 CNS; 47.2% in the test with SNB-19 CNS; 10.5% in the test on U251 CNS; 30% in the test with PC-3 prostate. For the same compound, the growth is 25.9% with SK-MEL-5 melanoma and -59% (active) with LOX IMVI melanoma.

On to `CCCCCCCC(=O)SCC/C=C/[C@@H]1CC(=O)NCc2cccc(n2)CN(Cc2ccc(Cl)cc2)CC(=O)N[C@@H](C(C)C)C(=O)O1`, for which the growth in the test with HCT-15 colon is 20.7%; in the test on HT29 colon, -2.23% (active); with SNB-75 CNS, 18.6%; in the test with SNB-19 CNS, 15.3%; with U251 CNS, -48.2% (active); in the test with PC-3 prostate, 9.67% (active). Besides, the growth with SK-MEL-5 melanoma is -84.6% (active); in the test with LOX IMVI melanoma, -61.5% (active).

Turning to `O=S(=O)(NCCCNc1cc(-c2cn(-c3ccccc3)nc2-c2cccc(O)c2)ccn1)c1ccc(F)cc1`, the growth was 6.54% (active) with HCT-15 colon; 0.761% (active) in the test with HT29 colon; 46.3% with SNB-75 CNS; 57.4% in the test on SNB-19 CNS; 31.3% in the test on U251 CNS; 23% in the test with PC-3 prostate. For the same compound, the growth in the test with SK-MEL-5 melanoma was 31.4%; in the test on LOX IMVI melanoma, 18.9%.

On to `COc1cccc(-c2nn(-c3ccccc3)cc2-c2ccnc(NCCCNS(=O)(=O)c3cccc(F)c3)c2)c1`, for which the growth with HCT-15 colon is 21.9%; in the test with HT29 colon, 15.1%; with SNB-75 CNS it was 55.4%; with SNB-19 CNS, 42.8%; with U251 CNS it was 27.5%; in the test on PC-3 prostate, 11.9%. For the same compound, the growth in the test on SK-MEL-5 melanoma was -45.6% (active); with LOX IMVI melanoma, 27.5%.

Turning to `COc1cc2c3c(c4c5ccccc5[nH]c4c2c(OC)c1OC)C(=O)N(O)C3=O`, the growth in the test on HCT-15 colon is 45.8%; with HT29 colon it was 52.1%; in the test with SNB-75 CNS, 72.6%; with SNB-19 CNS, 54.5%; in the test on U251 CNS, 28%; in the test with PC-3 prostate, 43.8%. For the same compound, the growth was 11.1% with SK-MEL-5 melanoma and 26.3% in the test with LOX IMVI melanoma.

For the compound `c1ccc(CN2C(c3ccccc3)=Nc3ccccc3C2c2c[nH]c3ccccc23)cc1` (stereo not given), the growth in the test with HCT-15 colon was 35.6%; in the test on HT29 colon it was 15.1%; in the test on SNB-75 CNS it was 59.2%; in the test on SNB-19 CNS, 49.1%; with U251 CNS, 35.7%; in the test on PC-3 prostate, 29.8%. The growth in the test with SK-MEL-5 melanoma is 42.4%; in the test with LOX IMVI melanoma, 15.4%.

With `CC(=O)OCCCCCCn1c2ccccc2c2c3c(c4c5ccccc5n(C)c4c21)C(=O)N(O)C3=O`, the growth in the test on HCT-15 colon was 69.5%; with HT29 colon, 23.7%; in the test on SNB-75 CNS, 101%; in the test on SNB-19 CNS, 77.5%; in the test on U251 CNS, 58.4%; in the test with PC-3 prostate, 52.9%. Further, the results for the growth in the test on SK-MEL-5 melanoma and with LOX IMVI melanoma were 41.7% and 5.8% (active), respectively.

`COc1cccc(-c2nn(-c3ccccc3)cc2-c2ccnc(NCCNS(=O)(=O)c3cccc(F)c3)c2)c1`: the growth in the test with HCT-15 colon is 24.3%; in the test with HT29 colon, 16.9%; in the test on SNB-75 CNS, 70.6%; with SNB-19 CNS, 37.2%; with U251 CNS it was 27%; in the test on PC-3 prostate, 19.1%. Moreover, the growth in the test with SK-MEL-5 melanoma is 26.7%; with LOX IMVI melanoma, 38.3%.

`COc1ccc(-c2cc(-c3c(C)oc4cc5occc5c(OC)c4c3=O)nc(N)c2C#N)cc1OC`: the growth is 55.6% with HCT-15 colon; 67% in the test with HT29 colon; 40.3% in the test on SNB-75 CNS; 64.3% with SNB-19 CNS; 48.9% with U251 CNS; 62.6% in the test on PC-3 prostate. The figures for the growth in the test on SK-MEL-5 melanoma and with LOX IMVI melanoma were 52.7% and 50.2%, respectively.

Take `COc1ccc(C2c3ccccc3NC(=O)N2C2CCN(C)CC2)c(OC)c1` (stereo not given): the growth in the test on HCT-15 colon was 95.6%; with HT29 colon, 100%; in the test with SNB-75 CNS, 72.7%; in the test on SNB-19 CNS, 93%; in the test on U251 CNS it was 100%; with PC-3 prostate it was 94.4%. For the same compound, the figures for the growth in the test on SK-MEL-5 melanoma and in the test on LOX IMVI melanoma were 84.7% and 103%, respectively.

For `Clc1ccc2c(NCCNc3nc(-c4ccccc4)cc(-c4ccccc4)n3)ccnc2c1`, the growth with HCT-15 colon was -74.2% (active); in the test with HT29 colon, -54.3% (active); in the test with SNB-75 CNS, -72.2% (active); in the test on SNB-19 CNS, -51.7% (active); in the test with U251 CNS it was -90.6% (active); with PC-3 prostate, -88.5% (active). For the same compound, the figures for the growth with SK-MEL-5 melanoma, in the test with LOX IMVI melanoma and in the test on SK-MEL-28 melanoma were -93.4% (active), -76.7% (active) and -90.7% (active), respectively.

As to `COc1cccc(-c2nn(-c3ccccc3)cc2-c2ccnc(NCCCNS(=O)(=O)c3ccc(Cl)cc3)c2)c1`, the growth in the test on HCT-15 colon is 34.4%; with HT29 colon, 11.3%; in the test on SNB-75 CNS it was 71.2%; with SNB-19 CNS, 52.1%; in the test on U251 CNS it was 35.5%; in the test on PC-3 prostate it was 25.1%. Besides, the values for the growth in the test with SK-MEL-5 melanoma and in the test with LOX IMVI melanoma were 30.8% and 52.3%, respectively.

Consider `Cc1ccncc1C(=O)O`, for which the growth in the test with HCT-15 colon is 104%; in the test on HT29 colon, 101%; in the test on SNB-75 CNS it was 86.6%; with SNB-19 CNS it was 92.9%; in the test on U251 CNS, 97.2%; with PC-3 prostate, 90.1%. Further, the growth in the test with SK-MEL-5 melanoma was 106%; with LOX IMVI melanoma, 94%; in the test with SK-MEL-28 melanoma it was 95.4%.

Consider `Cc1cc(N2CCCCC2)nc(N(CCNc2ccnc3cc(Cl)ccc23)Cc2ccco2)n1`, for which the growth was 13.8% with HCT-15 colon; 6.61% (active) with HT29 colon; 43.9% in the test with SNB-75 CNS; -69.9% (active) in the test on SNB-19 CNS; 14.4% with U251 CNS; 13.9% with PC-3 prostate. In addition, the growth in the test with SK-MEL-5 melanoma was -90.5% (active); in the test with LOX IMVI melanoma, -12.6% (active); with SK-MEL-28 melanoma it was 38.9%.

For the compound `Cn1cc(-c2csc(-c3cn(CCN)c4ccccc34)n2)c2cccnc21`, the growth is 46.6% in the test on HCT-15 colon; 30.3% in the test on HT29 colon; 46.8% with SNB-75 CNS; 65.3% in the test on SNB-19 CNS; -75% (active) with U251 CNS; 46.7% with PC-3 prostate. Moreover, the growth with SK-MEL-5 melanoma is 23.7%; in the test with LOX IMVI melanoma, 45.3%; in the test with SK-MEL-28 melanoma, 73%.

Regarding `COc1cc2ncnc(Nc3ccc(Oc4ccnc(C)c4)c(C)c3)c2cc1NC(=O)CC1CCSS1` (stereo not given), the growth in the test with HCT-15 colon is -72.4% (active); in the test on HT29 colon, -80.7% (active); in the test with SNB-75 CNS, -3.3% (active); in the test on SNB-19 CNS, -32.2% (active); with U251 CNS it was -13.4% (active); with PC-3 prostate, -50.3% (active). Moreover, the growth in the test with SK-MEL-5 melanoma is -89.1% (active); in the test with LOX IMVI melanoma, -87.8% (active); with SK-MEL-28 melanoma, -66% (active).

Take `COc1ccc(C2=NN(c3nc(-c4ccc(OC)cc4)c(C#N)c(=O)n3C)C(=O)CC2)cc1`: the growth with HCT-15 colon was 106%; in the test on HT29 colon it was 109%; with SNB-75 CNS, 86.5%; in the test on SNB-19 CNS, 96.7%; in the test on U251 CNS, 100%; with PC-3 prostate, 82.4%. For the same compound, the results for the growth with SK-MEL-5 melanoma and in the test on LOX IMVI melanoma were 96.3% and 101%, respectively.

With `COc1cc(-c2cc3cc(O)ccc3oc2=O)cc(OC)c1OC`, the growth is 91.4% in the test on HCT-15 colon; 103% with HT29 colon; 65.3% with SNB-75 CNS; 95.5% in the test with SNB-19 CNS; 99.3% in the test on U251 CNS; 85.3% in the test on PC-3 prostate. Also, the growth was 93.6% with SK-MEL-5 melanoma and 103% with LOX IMVI melanoma.

For `N#CCCCCCn1c2ccccc2c2c3c(c4c5ccccc5n(CCCCCC#N)c4c21)C(=O)N(O)C3=O`, the growth with HCT-15 colon was 97.3%; in the test on HT29 colon, 68%; with SNB-75 CNS it was 100%; with SNB-19 CNS it was 66.7%; in the test on U251 CNS, 83.8%; in the test with PC-3 prostate, 68.5%. Further, the growth in the test with SK-MEL-5 melanoma is 74.2%; with LOX IMVI melanoma it was 24%.
